Screening results from PubChem.
mHTT-CaM PPI inh: disrupts binding of mutant huntingtin to calmodulin; P42858; AlphaScreen His-mHTT/GST-CaM binding, luminescence; inhibition, % at 15 µM; actives 3.6% (n = 190,000); AID 1671202;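 further: 0% = both proteins with DMSO and 100% = one protein alone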
Target sequence (P42858 whole entry, looked up, stated change not applied): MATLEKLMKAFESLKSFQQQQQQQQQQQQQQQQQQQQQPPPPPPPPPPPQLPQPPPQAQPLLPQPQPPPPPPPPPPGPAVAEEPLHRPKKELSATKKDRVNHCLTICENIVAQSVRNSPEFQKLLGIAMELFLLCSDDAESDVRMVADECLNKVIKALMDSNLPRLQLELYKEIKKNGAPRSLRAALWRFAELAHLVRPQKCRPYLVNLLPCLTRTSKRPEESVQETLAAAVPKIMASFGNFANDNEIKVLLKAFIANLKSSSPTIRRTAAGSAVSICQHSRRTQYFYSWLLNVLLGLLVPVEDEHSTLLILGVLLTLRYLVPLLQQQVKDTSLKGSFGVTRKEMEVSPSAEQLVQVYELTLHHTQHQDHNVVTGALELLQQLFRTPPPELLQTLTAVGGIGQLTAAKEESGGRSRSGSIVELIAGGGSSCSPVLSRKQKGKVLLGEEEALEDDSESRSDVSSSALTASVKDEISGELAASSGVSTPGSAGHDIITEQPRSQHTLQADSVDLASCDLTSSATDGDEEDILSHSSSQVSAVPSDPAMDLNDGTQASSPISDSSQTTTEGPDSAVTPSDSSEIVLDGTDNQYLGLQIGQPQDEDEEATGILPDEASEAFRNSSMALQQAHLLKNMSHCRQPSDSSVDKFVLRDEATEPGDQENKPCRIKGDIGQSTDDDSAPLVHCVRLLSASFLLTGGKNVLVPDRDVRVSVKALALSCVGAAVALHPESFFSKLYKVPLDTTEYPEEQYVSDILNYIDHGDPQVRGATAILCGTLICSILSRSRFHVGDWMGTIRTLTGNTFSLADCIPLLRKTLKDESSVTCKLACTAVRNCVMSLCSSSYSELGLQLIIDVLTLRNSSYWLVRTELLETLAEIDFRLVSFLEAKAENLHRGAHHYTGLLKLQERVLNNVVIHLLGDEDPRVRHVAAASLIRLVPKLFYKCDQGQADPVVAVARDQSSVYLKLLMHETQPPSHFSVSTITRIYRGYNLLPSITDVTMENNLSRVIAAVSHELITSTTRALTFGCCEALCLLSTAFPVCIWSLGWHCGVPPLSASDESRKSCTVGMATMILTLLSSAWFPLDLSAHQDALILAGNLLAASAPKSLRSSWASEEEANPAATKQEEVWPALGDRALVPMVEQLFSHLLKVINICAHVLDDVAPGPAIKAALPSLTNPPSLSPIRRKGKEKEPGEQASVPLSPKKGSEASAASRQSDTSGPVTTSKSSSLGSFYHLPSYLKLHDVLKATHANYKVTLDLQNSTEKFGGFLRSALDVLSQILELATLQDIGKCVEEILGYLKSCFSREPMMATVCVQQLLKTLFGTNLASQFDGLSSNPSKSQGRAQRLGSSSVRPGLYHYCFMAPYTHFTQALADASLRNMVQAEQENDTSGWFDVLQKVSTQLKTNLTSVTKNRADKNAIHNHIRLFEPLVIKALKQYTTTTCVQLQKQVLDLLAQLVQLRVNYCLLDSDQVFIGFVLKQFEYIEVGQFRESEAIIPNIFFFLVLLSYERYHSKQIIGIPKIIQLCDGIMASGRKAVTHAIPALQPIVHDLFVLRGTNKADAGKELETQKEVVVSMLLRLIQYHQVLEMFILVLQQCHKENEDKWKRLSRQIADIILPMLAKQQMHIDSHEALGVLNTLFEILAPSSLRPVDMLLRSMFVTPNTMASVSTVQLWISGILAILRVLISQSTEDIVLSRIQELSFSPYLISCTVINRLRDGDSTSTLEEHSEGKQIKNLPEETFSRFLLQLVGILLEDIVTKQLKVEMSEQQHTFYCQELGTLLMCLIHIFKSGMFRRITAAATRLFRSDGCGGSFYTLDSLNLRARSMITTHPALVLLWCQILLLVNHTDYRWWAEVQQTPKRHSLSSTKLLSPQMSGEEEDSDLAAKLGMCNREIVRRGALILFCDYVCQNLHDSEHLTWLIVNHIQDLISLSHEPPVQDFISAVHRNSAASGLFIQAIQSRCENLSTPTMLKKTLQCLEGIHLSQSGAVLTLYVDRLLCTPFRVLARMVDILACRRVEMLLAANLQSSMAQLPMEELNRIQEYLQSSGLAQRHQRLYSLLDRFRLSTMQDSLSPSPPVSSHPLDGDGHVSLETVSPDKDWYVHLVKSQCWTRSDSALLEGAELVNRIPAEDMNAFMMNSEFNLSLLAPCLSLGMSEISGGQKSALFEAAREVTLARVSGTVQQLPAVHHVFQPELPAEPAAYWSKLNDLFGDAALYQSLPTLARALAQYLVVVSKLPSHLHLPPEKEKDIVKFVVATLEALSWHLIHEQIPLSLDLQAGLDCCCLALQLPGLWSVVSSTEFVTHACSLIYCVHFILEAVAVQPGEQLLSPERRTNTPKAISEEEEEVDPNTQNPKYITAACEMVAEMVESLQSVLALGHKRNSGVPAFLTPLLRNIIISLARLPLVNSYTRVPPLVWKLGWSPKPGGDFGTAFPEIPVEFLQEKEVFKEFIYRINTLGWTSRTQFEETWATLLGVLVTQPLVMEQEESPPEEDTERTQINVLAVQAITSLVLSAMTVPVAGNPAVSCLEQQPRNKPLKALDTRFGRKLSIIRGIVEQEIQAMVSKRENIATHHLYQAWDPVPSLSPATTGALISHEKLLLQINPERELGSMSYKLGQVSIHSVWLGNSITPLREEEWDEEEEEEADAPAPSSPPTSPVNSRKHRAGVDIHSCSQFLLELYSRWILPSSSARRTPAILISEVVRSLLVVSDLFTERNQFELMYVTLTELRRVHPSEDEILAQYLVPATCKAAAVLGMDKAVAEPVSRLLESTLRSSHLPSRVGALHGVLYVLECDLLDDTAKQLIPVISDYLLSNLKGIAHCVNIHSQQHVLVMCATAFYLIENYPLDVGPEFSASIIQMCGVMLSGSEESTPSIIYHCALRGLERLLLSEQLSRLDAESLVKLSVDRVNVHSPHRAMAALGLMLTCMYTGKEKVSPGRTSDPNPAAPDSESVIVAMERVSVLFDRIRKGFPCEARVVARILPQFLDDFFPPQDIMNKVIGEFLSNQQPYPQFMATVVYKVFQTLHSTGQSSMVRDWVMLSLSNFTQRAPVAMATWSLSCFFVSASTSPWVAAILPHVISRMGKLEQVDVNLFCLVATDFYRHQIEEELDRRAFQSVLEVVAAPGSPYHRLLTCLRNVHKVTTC
Pf apPOL block: Pf-apPOL DNA polymerase inhibition; Recombinant Pf-apPOL, molecular beacon fluorescence, 1.5 h; inhibition, % at 10 µM; actives 0.25% (n = 210,000); AID 1794808
* hit, by the source's call. A selection: hits, their analogues and other compounds. The true share with any hit is near 3.5%. No stated cut-off is given here; in the data, active means inhibition above about 50%; inactive means the rest.

What do the screens show for `COc1cc(OC)c(OC)cc1C=C1Oc2c(ccc3c2CN(Cc2ccccn2)CO3)C1=O`?
mHTT-CaM PPI inh: 97*; Pf apPOL block: -52

How did OC(C#CC12CC3CC(CC(C3)C1)C2)c1cccnc1 (stereo unspecified) do in these assays?
mHTT-CaM PPI inh: 43; Pf apPOL block: -1

What do the screens show for `COCCN1COc2ccc3c(=O)c(Oc4cccc(OC)c4)c(C(F)(F)F)oc3c2C1`?
mHTT-CaM PPI inh: 4; Pf apPOL block: 3

What do the screens show for `O=C(CN1CCN(C2c3ccccc3-c3ccccc32)CC1)Nc1ccc(F)c(F)c1`?
mHTT-CaM PPI inh: 74*; Pf apPOL block: -4

How did O=C(c1ccc([N+](=O)[O-])cc1)N1N=C(c2ccncc2)CC1(O)C(F)(F)F (stereo unspecified) do in these assays?
mHTT-CaM PPI inh: 5; Pf apPOL block: 83*

How did COc1ccc(-c2csc(=Nc3ccc(F)cc3)n2CCO)cc1F do in these assays?
mHTT-CaM PPI inh: 53*; Pf apPOL block: -2

What do the screens show for `CN1CCCc2cc(CCNS(=O)(=O)c3cccs3)ccc21`?
mHTT-CaM PPI inh: 51*; Pf apPOL block: -5

Results for Cc1ccc(S(=O)(=O)Nc2ccccc2-c2ccccc2)cc1 ?
mHTT-CaM PPI inh: -29; Pf apPOL block: -52

How did O=C(CSc1nc2ccc(N3C(=O)c4ccccc4C3=O)cc2s1)Nc1ccccc1F do in these assays?
mHTT-CaM PPI inh: 3; Pf apPOL block: 1

How did CCN1c2cc(C)ccc2-n2cccc2C12CCN(C(=O)Nc1ccc(F)cc1)CC2 do in these assays?
mHTT-CaM PPI inh: 48; Pf apPOL block: -8

Results for CCOC(=O)c1cnc(SC=CC(=O)c2ccc(C)cc2)nc1N ?
Pf apPOL block: 5

How did Cc1cccc(C(=O)Nc2c3c(nn2-c2ccc([N+](=O)[O-])cc2)CSC3)c1 do in these assays?
mHTT-CaM PPI inh: 19; Pf apPOL block: -6

What do the screens show for `CC(C)C(=O)NCc1csc(C2CCCN(C(=O)c3c(F)cccc3Cl)C2)n1` (stereo unspecified)?
mHTT-CaM PPI inh: -7; Pf apPOL block: -4

Results for O=[N+]([O-])c1ccc(Sc2cccs2)c([N+](=O)[O-])c1 ?
mHTT-CaM PPI inh: 64*

Results for O=C(CN1CCN(C2c3ccccc3-c3ccccc32)CC1)Nc1ccc(F)cc1 ?
mHTT-CaM PPI inh: 46; Pf apPOL block: 3

What do the screens show for `O=c1cc(-c2ccccc2[N+](=O)[O-])oc2ccccc12`?
mHTT-CaM PPI inh: 5; Pf apPOL block: -10

Results for O=C(CSc1ccccc1)N1CCC(c2ccn3ncc(C(=O)N4CCCC4)c3c2)CC1 ?
mHTT-CaM PPI inh: 12; Pf apPOL block: 5

How did O=C(C1CC(=O)N(c2ccccc2)C1)N1CCN(C2CCCC2)CC1 (stereo unspecified) do in these assays?
mHTT-CaM PPI inh: 5; Pf apPOL block: -6

What do the screens show for `CCOc1ccc(C2C3=C(CCCC3=O)Nc3ccc4ncccc4c32)cc1` (stereo unspecified)?
mHTT-CaM PPI inh: 36; Pf apPOL block: -1

What do the screens show for `COc1ccc(C(C)NC(C)=O)cc1OC` (stereo unspecified)?
mHTT-CaM PPI inh: -8; Pf apPOL block: -6

What do the screens show for `OC(CN1CCN(C/C=C/c2ccccc2)CC1)Cn1c2ccccc2c2ccccc21` (stereo unspecified)?
mHTT-CaM PPI inh: 100*; Pf apPOL block: 2

How did CN(C)c1ccc(C(=O)Nc2nc(C(C)(C)C)cs2)cc1[N+](=O)[O-] do in these assays?
mHTT-CaM PPI inh: 62*; Pf apPOL block: -8

Results for Cc1cc(NC(=O)CN2CCc3ccccc3C2C(=O)N2CCCCC2)ccc1F (stereo unspecified) ?
mHTT-CaM PPI inh: 2; Pf apPOL block: -1

What do the screens show for `Cc1ccc2c(c1)-c1c(ssc1=Nc1cc(Cl)ccc1Cl)C(C)(C)N2`?
mHTT-CaM PPI inh: 98*

Results for CC1CCCC2(C1)C(C#N)=C(SCC(=O)Nc1ccc(Br)cc1)NC(=O)C2C#N (stereo unspecified) ?
mHTT-CaM PPI inh: 73*; Pf apPOL block: -2

Results for CC(C)NC(=O)C(=O)NC1CC(C)(C)NC(C)(C)C1 ?
mHTT-CaM PPI inh: -3

How did COc1cc(OC)c(OC)cc1CNC1C2CC3CC(C2)CC1C3 (stereo unspecified) do in these assays?
mHTT-CaM PPI inh: -1; Pf apPOL block: -3

What do the screens show for `O=C(Nc1ccc(F)cc1)N1CCn2cccc2C1Cc1ccccc1` (stereo unspecified)?
mHTT-CaM PPI inh: 69*; Pf apPOL block: -8

Results for Cc1cccnc1NC(=O)c1c(O)c2ccccc2[nH]c1=O ?
mHTT-CaM PPI inh: 2; Pf apPOL block: -2

What do the screens show for `N#CC1=C(N)Oc2n[nH]c(-c3ccccn3)c2C1c1cccc(F)c1` (stereo unspecified)?
mHTT-CaM PPI inh: 15; Pf apPOL block: 4

How did CCOc1ccc(N2C(=O)CC(NCc3ccc(F)cc3)C2=O)cc1 (stereo unspecified) do in these assays?
mHTT-CaM PPI inh: -12; Pf apPOL block: -1

How did COc1ccccc1Nc1nc(-c2sc(C)nc2C)cs1 do in these assays?
mHTT-CaM PPI inh: -6; Pf apPOL block: 5

What do the screens show for `CC(=O)N1N=C(c2ccc(Br)cc2)CC1c1ccc(Br)cc1` (stereo unspecified)?
mHTT-CaM PPI inh: 4; Pf apPOL block: -10

Results for Cc1nc2c(C(=O)N3CCCCC3)cnn2c(C)c1Cc1ccccc1Br ?
mHTT-CaM PPI inh: 41; Pf apPOL block: -9

How did CC(C)(C)C(=O)N1CCCC(c2ccnc(Nc3cccc(F)c3)n2)C1 (stereo unspecified) do in these assays?
mHTT-CaM PPI inh: 78*; Pf apPOL block: -3

How did O=c1ccc2c(Cl)cc(Cl)c(O)c2[nH]1 do in these assays?
mHTT-CaM PPI inh: 12; Pf apPOL block: -3

Results for Cc1cccc2nnc(N3CCCC(C(=O)NC(C)C)C3)n12 (stereo unspecified) ?
mHTT-CaM PPI inh: 2; Pf apPOL block: -3

Results for CC1=NN(c2cccc(C(=O)O)c2)C(=O)/C1=C/c1ccc(-c2ccc(Br)cc2)o1 ?
mHTT-CaM PPI inh: 61*; Pf apPOL block: 7

Results for O=C(c1cccs1)N1CCN(c2cc(N3CCCC3)c(F)cc2[N+](=O)[O-])CC1 ?
mHTT-CaM PPI inh: -2; Pf apPOL block: -2

How did COC(=O)c1c[nH]c2ccccc12 do in these assays?
Pf apPOL block: 3

Results for COc1ccc(-c2[nH]ncc2-c2ccc(F)cc2)c(O)c1 ?
mHTT-CaM PPI inh: 39; Pf apPOL block: -6

What do the screens show for `Cc1c(Cl)c(C)c(C=O)c(O)c1Br`?
mHTT-CaM PPI inh: 79*; Pf apPOL block: -3

Results for COc1cc(OC)cc(C2=Cc3ccccc3C(CC(=O)c3ccco3)N2c2ccc(-c3cncnc3)cc2)c1 (stereo unspecified) ?
mHTT-CaM PPI inh: 97*; Pf apPOL block: -6

How did Cc1c(F)cccc1NC(=O)C1(c2ccc(NS(C)(=O)=O)cc2)CCCCC1 do in these assays?
mHTT-CaM PPI inh: 2; Pf apPOL block: 2

Results for O=C(NC1CCc2[nH]c3ccc(Br)cc3c2C1)C1CC=CCC1 (stereo unspecified) ?
mHTT-CaM PPI inh: 98*; Pf apPOL block: -8
